Reference: ChEMBL document CHEMBL1961873, “Compounds: GSK PKIS; Assays: Nanosyn kinase panel” (2012)

Tests used:
[1] = biological target: RAC-alpha serine/threonine-protein kinase (Homo sapiens) (UniProt P31749); conditions: at 0.1 µM
[2] = biological target: RAC-alpha serine/threonine-protein kinase (Homo sapiens) (UniProt P31749); conditions: at 1 µM
[3] = biological target: RAC-beta serine/threonine-protein kinase (Homo sapiens) (UniProt P31751); conditions: at 0.1 µM
[4] = biological target: RAC-beta serine/threonine-protein kinase (Homo sapiens) (UniProt P31751); conditions: at 1 µM
[5] = biological target: RAC-gamma serine/threonine-protein kinase (Homo sapiens) (UniProt Q9Y243); conditions: at 0.1 µM
[6] = biological target: RAC-gamma serine/threonine-protein kinase (Homo sapiens) (UniProt Q9Y243); conditions: at 1 µM
[7] = biological target: G protein-coupled receptor kinase 6 (Homo sapiens) (UniProt P43250); conditions: at 0.1 µM
[8] = biological target: G protein-coupled receptor kinase 6 (Homo sapiens) (UniProt P43250); conditions: at 1 µM
[9] = biological target: Rhodopsin kinase GRK7 (Homo sapiens) (UniProt Q8WTQ7); conditions: at 0.1 µM
[10] = biological target: Rhodopsin kinase GRK7 (Homo sapiens) (UniProt Q8WTQ7); conditions: at 1 µM
[11] = biological target: Serine/threonine-protein kinase MRCK alpha (Homo sapiens) (UniProt Q5VT25); conditions: at 0.1 µM
[12] = biological target: Serine/threonine-protein kinase MRCK alpha (Homo sapiens) (UniProt Q5VT25); conditions: at 1 µM
[13] = biological target: Serine/threonine-protein kinase MRCK beta (Homo sapiens) (UniProt Q9Y5S2); conditions: at 0.1 µM
[14] = biological target: Serine/threonine-protein kinase MRCK beta (Homo sapiens) (UniProt Q9Y5S2); conditions: at 1 µM
[15] = biological target: Ribosomal protein S6 kinase alpha-5 (Homo sapiens) (UniProt O75582); conditions: at 0.1 µM
[16] = biological target: Ribosomal protein S6 kinase alpha-5 (Homo sapiens) (UniProt O75582); conditions: at 1 µM
[17] = biological target: Ribosomal protein S6 kinase alpha-4 (Homo sapiens) (UniProt O75676); conditions: at 0.1 µM
[18] = biological target: Ribosomal protein S6 kinase alpha-4 (Homo sapiens) (UniProt O75676); conditions: at 1 µM
[19] = biological target: Ribosomal protein S6 kinase beta-1 (Homo sapiens) (UniProt P23443); conditions: at 0.1 µM
[20] = biological target: Ribosomal protein S6 kinase beta-1 (Homo sapiens) (UniProt P23443); conditions: at 1 µM
[21] = biological target: 3-phosphoinositide-dependent protein kinase 1 (Homo sapiens) (UniProt O15530); conditions: at 0.1 µM;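 also: values are mean inhibition of PDK1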
[22] = biological target: cAMP-dependent protein kinase catalytic subunit alpha (Homo sapiens) (UniProt P17612); conditions: at 0.1 µM
[23] = biological target: cAMP-dependent protein kinase catalytic subunit alpha (Homo sapiens) (UniProt P17612); conditions: at 1 µM
[24] = biological target: Protein kinase C alpha type (Homo sapiens) (UniProt P17252); conditions: at 0.1 µM
[25] = biological target: Protein kinase C alpha type (Homo sapiens) (UniProt P17252); conditions: at 1 µM
[26] = biological target: Protein kinase C beta type (Homo sapiens) (UniProt P05771); conditions: at 0.1 µM
[27] = biological target: Protein kinase C beta type (Homo sapiens) (UniProt P05771); conditions: at 1 µM
[28] = biological target: Protein kinase C eta type (Homo sapiens) (UniProt P24723); conditions: at 0.1 µM
[29] = biological target: Protein kinase C eta type (Homo sapiens) (UniProt P24723); conditions: at 1 µM
[30] = biological target: Protein kinase C gamma type (Homo sapiens) (UniProt P05129); conditions: at 0.1 µM
[31] = biological target: Protein kinase C gamma type (Homo sapiens) (UniProt P05129); conditions: at 1 µM
[32] = biological target: Protein kinase C iota type (Homo sapiens) (UniProt P41743); conditions: at 0.1 µM
[33] = biological target: Protein kinase C iota type (Homo sapiens) (UniProt P41743); conditions: at 1 µM
[34] = biological target: Protein kinase C theta type (Homo sapiens) (UniProt Q04759); conditions: at 0.1 µM
[35] = biological target: Protein kinase C theta type (Homo sapiens) (UniProt Q04759); conditions: at 1 µM
[36] = biological target: Protein kinase C beta type (Homo sapiens) (UniProt P05771); conditions: at 0.1 µM; remark: listed apart in the source
[37] = biological target: Protein kinase C beta type (Homo sapiens) (UniProt P05771); conditions: at 1 µM; remark: listed apart in the source
[38] = biological target: Serine/threonine-protein kinase D1 (Homo sapiens) (UniProt Q15139); conditions: at 0.1 µM
[39] = biological target: Serine/threonine-protein kinase D1 (Homo sapiens) (UniProt Q15139); conditions: at 1 µM
[40] = biological target: Serine/threonine-protein kinase D2 (Homo sapiens) (UniProt Q9BZL6); conditions: at 0.1 µM
[41] = biological target: Serine/threonine-protein kinase D2 (Homo sapiens) (UniProt Q9BZL6); conditions: at 1 µM
[42] = biological target: Serine/threonine-protein kinase D3 (Homo sapiens) (UniProt O94806); conditions: at 0.1 µM
[43] = biological target: Serine/threonine-protein kinase D3 (Homo sapiens) (UniProt O94806); conditions: at 1 µM
[44] = biological target: cGMP-dependent protein kinase 1 (Homo sapiens) (UniProt Q13976); conditions: at 0.1 µM
[45] = biological target: cGMP-dependent protein kinase 1 (Homo sapiens) (UniProt Q13976); conditions: at 1 µM
[46] = biological target: cGMP-dependent protein kinase 2 (Homo sapiens) (UniProt Q13237); conditions: at 0.1 µM
[47] = biological target: cGMP-dependent protein kinase 2 (Homo sapiens) (UniProt Q13237); conditions: at 1 µM
[48] = biological target: cAMP-dependent protein kinase catalytic subunit PRKX (Homo sapiens) (UniProt P51817); conditions: at 0.1 µM
[49] = biological target: cAMP-dependent protein kinase catalytic subunit PRKX (Homo sapiens) (UniProt P51817); conditions: at 1 µM
[50] = biological target: Rho-associated protein kinase 1 (Homo sapiens) (UniProt Q13464); conditions: at 0.1 µM
[51] = biological target: Rho-associated protein kinase 1 (Homo sapiens) (UniProt Q13464); conditions: at 1 µM
[52] = biological target: Rho-associated protein kinase 2 (Homo sapiens) (UniProt O75116); conditions: at 0.1 µM
[53] = biological target: Rho-associated protein kinase 2 (Homo sapiens) (UniProt O75116); conditions: at 1 µM
[54] = biological target: Ribosomal protein S6 kinase alpha-1 (Homo sapiens) (UniProt Q15418); conditions: at 0.1 µM
[55] = biological target: Ribosomal protein S6 kinase alpha-1 (Homo sapiens) (UniProt Q15418); conditions: at 1 µM

Sequence of Protein kinase C beta type (Homo sapiens) (P05771 2-671 limits assumed): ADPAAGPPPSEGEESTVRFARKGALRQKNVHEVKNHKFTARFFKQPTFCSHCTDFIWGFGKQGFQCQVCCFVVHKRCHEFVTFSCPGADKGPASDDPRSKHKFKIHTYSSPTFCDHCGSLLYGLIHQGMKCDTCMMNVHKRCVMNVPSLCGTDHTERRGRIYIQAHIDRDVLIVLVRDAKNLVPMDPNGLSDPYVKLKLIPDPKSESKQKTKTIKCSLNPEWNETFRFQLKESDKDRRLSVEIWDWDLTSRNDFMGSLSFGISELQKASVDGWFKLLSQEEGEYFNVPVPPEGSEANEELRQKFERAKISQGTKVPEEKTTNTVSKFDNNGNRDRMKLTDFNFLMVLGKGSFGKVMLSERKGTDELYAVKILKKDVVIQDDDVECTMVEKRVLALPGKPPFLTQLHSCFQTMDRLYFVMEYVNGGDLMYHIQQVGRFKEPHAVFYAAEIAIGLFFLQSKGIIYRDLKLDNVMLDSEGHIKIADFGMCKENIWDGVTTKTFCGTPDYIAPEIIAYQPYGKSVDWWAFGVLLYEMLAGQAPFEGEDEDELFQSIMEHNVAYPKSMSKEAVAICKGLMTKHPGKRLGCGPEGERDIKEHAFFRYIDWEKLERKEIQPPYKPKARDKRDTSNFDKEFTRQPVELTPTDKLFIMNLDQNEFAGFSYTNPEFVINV
Sequence of G protein-coupled receptor kinase 6 (Homo sapiens) (P43250 whole entry, looked up): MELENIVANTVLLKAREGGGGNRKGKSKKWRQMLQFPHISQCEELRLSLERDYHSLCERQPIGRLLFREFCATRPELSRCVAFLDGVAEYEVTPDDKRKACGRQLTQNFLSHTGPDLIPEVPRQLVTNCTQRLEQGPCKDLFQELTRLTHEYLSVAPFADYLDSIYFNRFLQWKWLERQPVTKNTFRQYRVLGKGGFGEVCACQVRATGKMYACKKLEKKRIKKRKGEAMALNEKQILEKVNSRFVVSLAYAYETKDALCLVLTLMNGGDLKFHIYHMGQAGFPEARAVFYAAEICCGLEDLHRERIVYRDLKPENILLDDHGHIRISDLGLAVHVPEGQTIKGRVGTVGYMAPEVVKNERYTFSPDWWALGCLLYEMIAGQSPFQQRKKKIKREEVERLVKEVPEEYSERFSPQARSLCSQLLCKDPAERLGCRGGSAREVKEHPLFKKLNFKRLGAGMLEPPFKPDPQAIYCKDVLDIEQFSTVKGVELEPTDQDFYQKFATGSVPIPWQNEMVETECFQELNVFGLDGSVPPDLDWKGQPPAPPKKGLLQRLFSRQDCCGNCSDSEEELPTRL
Sequence of Rho-associated protein kinase 2 (Homo sapiens) (O75116 whole entry, looked up): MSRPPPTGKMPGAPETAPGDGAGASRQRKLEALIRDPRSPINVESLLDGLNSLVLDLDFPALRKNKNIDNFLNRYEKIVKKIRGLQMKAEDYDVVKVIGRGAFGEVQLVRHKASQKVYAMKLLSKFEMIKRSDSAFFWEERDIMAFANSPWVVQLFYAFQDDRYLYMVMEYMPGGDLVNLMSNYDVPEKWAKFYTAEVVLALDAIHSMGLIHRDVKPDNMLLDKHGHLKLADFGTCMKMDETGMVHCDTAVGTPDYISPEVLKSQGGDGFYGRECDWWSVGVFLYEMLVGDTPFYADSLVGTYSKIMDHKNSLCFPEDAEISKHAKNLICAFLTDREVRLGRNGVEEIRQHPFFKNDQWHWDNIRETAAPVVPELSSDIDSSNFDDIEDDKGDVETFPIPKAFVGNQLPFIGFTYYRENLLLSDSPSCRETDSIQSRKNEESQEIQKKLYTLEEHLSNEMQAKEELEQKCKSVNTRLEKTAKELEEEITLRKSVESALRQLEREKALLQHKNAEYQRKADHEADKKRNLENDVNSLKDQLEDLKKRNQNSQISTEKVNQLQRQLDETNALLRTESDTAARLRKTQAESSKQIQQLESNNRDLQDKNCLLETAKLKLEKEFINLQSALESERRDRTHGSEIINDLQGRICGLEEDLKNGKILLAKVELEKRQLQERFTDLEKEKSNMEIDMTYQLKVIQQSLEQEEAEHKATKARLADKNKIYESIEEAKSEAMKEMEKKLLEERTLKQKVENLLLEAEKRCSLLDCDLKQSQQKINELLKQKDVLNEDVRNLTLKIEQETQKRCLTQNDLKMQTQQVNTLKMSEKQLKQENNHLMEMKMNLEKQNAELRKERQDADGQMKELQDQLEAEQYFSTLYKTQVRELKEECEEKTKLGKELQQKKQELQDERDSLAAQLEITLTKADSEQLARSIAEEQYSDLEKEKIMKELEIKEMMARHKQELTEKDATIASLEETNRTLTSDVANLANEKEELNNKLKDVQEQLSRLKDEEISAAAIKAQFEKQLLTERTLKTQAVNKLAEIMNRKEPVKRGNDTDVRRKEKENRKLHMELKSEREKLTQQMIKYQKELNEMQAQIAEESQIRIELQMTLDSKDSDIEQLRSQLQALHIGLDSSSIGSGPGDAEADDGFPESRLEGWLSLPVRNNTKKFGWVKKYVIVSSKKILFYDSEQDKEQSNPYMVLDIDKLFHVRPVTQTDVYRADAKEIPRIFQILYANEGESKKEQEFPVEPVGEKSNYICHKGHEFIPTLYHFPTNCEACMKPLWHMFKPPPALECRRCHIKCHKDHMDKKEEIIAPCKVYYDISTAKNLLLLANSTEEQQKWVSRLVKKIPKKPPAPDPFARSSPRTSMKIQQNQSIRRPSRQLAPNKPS
Sequence of Serine/threonine-protein kinase D2 (Homo sapiens) (Q9BZL6 whole entry): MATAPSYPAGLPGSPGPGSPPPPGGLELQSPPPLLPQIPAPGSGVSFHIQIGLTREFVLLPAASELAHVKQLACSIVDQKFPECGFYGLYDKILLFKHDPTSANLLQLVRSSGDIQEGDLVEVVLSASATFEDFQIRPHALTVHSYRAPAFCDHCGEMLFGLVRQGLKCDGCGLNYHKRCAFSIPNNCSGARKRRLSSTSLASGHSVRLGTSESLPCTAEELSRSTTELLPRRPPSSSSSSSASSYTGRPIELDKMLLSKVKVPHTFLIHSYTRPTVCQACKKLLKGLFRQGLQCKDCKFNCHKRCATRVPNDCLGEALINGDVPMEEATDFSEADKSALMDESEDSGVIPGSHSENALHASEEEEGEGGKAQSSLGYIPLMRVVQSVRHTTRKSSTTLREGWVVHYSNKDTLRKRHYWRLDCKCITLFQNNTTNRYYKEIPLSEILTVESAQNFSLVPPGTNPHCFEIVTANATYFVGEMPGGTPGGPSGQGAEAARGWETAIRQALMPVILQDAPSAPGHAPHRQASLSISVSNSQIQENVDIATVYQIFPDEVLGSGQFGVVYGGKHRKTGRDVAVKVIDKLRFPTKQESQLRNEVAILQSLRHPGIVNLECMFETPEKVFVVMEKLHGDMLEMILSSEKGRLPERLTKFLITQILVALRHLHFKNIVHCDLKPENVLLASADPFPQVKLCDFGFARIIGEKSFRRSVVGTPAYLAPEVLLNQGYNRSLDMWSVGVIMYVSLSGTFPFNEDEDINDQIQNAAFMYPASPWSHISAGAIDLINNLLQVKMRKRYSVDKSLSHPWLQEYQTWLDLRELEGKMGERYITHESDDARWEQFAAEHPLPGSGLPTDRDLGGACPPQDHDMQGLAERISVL
Sequence of Rhodopsin kinase GRK7 (Homo sapiens) (Q8WTQ7 whole entry): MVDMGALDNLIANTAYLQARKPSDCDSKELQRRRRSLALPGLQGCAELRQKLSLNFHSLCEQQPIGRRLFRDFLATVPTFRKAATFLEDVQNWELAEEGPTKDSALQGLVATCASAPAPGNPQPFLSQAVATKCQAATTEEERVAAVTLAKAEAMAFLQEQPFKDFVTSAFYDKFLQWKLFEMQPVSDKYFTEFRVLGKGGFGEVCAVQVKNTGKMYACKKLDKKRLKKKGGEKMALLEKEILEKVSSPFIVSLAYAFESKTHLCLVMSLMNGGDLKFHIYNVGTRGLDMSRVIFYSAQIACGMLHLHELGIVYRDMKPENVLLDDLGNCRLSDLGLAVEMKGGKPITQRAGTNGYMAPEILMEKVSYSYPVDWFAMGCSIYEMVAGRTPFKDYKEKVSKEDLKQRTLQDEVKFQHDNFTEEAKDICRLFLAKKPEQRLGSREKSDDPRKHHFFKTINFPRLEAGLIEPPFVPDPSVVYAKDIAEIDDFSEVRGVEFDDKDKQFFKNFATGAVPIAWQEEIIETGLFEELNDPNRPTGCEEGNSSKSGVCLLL

CNC(=O)Oc1cc(C)c(/C=C/c2cncc(C(=O)NC)c2)c(C)c1 gave an inhibition [1] of 1.66%, an inhibition [2] of 1.83% and an inhibition [3] of 0.76%. It also gave an inhibition [4] of 1.15%, an inhibition [5] of 1.57% and an inhibition [6] of 1.51%. The inhibition [7] was 2.38%, the inhibition [8] was -2.05% and the inhibition [9] was 0.83%. It also gave an inhibition [10] of -7.52%, an inhibition [11] of 0.96% and an inhibition [12] of 1.01%. For the same molecule, the inhibition [13] was 0.52%, the inhibition [14] was 2.49% and the inhibition [15] was -0.65%. For the same molecule, the inhibition [16] was 2.76%, the inhibition [17] was 0.7% and the inhibition [18] was 5.41%. The inhibition [19] was 2.74%, the inhibition [20] was 2.7% and the inhibition [21] was 3.92%. It also gave an inhibition [22] of 1.8%, an inhibition [23] of 1.69% and an inhibition [24] of 0.7%. It also gave an inhibition [25] of 2.8%, an inhibition [26] of -0.06% and an inhibition [27] of 0.33%. It also gave an inhibition [28] of 0.72%, an inhibition [29] of 3.06% and an inhibition [30] of 2.88%. For the same molecule, the inhibition [31] was 5.84%, the inhibition [32] was 1.28% and the inhibition [33] was 3.8%. The inhibition [34] was 0.64%, the inhibition [35] was -0.84% and the inhibition [36] was 1.05%. It also gave an inhibition [37] of 0.33%, an inhibition [38] of 1.91% and an inhibition [39] of 4.8%. For the same molecule, the inhibition [40] was 3%, the inhibition [41] was 4.22% and the inhibition [42] was 2.02%. For the same molecule, the inhibition [43] was 3.35%, the inhibition [44] was 3.13% and the inhibition [45] was 4.05%. For the same molecule, the inhibition [46] was 3.07%, the inhibition [47] was 5.39% and the inhibition [48] was 1.78%. It also gave an inhibition [49] of 0.62%, an inhibition [50] of 0.86% and an inhibition [51] of 4.25%. It also gave an inhibition [52] of 1.43%, an inhibition [53] of 3.24% and an inhibition [54] of 2.03%. The inhibition [55] was 4.8%.
